Twelve compounds from PubChem BioAssay (NCATS) can be followed below.

One test relates to CRL-7250. The experiment in a line: Cytotoxic Profiling of Annotated Libraries Using Quantitative High-Throughput Screening (AID 1296008). Note: nearly all actives have a fitted effect of over 60% in size. To be noted: Five cell lines viability, CellTiter-Glo ATP luminescence, 48-72 h; max response: stronger effect = lower value. Summed up: (§1)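 Compounds were pin-transferred onto cells and incubated 48 or 72 hr at 37 degree Celsius, 95% humidity. CellTiter-Glo was added, plates sat 10 min at room temperature, then ATP-coupled luminescence was imaged as the viability read-out.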

The next test has as its system HEK293. The description is as above. To be noted: Five cell lines viability, CellTiter-Glo ATP luminescence, 48-72 h; max response: stronger effect = lower value. In outline:
as §1

The test system of test [1] is HaCat. Described as above. To be noted: Five cell lines viability, CellTiter-Glo ATP luminescence, 48-72 h; max response: stronger effect = lower value. Summed up:
as §1

The test system of a further test is KB-3-1. Described as above. The note with it: Five cell lines viability, CellTiter-Glo ATP luminescence, 48-72 h; max response: stronger effect = lower value. Summed up: as §1
Test [2] has as its system NIH3T3. The description is as above. The note with it: Five cell lines viability, CellTiter-Glo ATP luminescence, 48-72 h; max response: stronger effect = lower value. Summed up: as §1
Test [3] has as its system HACAT. The experiment in a line: qHTS assay to identify novel small-molecules to repurpose for Merkel cell carcinoma treatment (AID 1296009). Note: nearly all actives have a fitted effect of over 60% in size. Note: potency is the fitted concentration of half-maximal effect. To be noted: MCC and control cell lines, CellTiter-Glo viability, 72 h; at 44.8 µM (top of the series) unless noted. Summed up:
(§2)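 Cells exposed to NPC (8-point) and MIPE (11-point) compound dilutions for 72 hr at 37 degree celsius; viability read by CellTiter-Glo luminescence, normalized to no-cell and DMSO in-plate controls.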

The next test concerns MCC-13. The test is described as above. The note with it: MCC and control cell lines, CellTiter-Glo viability, 72 h; series mostly up to 46 µM. In outline: as §2
For another test, the system named is MCC-26. The description is as above. The note with it: MCC and control cell lines, CellTiter-Glo viability, 72 h; series mostly up to 46 µM. Summed up: as §2
The next test has as its system MKL-1. The description is as above. To be noted: MCC and control cell lines, CellTiter-Glo viability, 72 h; series mostly up to 46 µM. Summed up:
as §2

For another test, the system named is MKL-2. The description is as above. To be noted: MCC and control cell lines, CellTiter-Glo viability, 72 h; series mostly up to 46 µM. In outline:
as §2

Test [4] deals with NIH3T3. Described as above. The note with it: MCC and control cell lines, CellTiter-Glo viability, 72 h; series mostly up to 44.8 µM. Summed up: as §2
Another test relates to UISO. The test is described as above. The note with it: MCC and control cell lines, CellTiter-Glo viability, 72 h; series mostly up to 46 µM. In outline:
as §2

The test system of another test is HEK293T. The test is described as above. The note with it: MCC and control cell lines, CellTiter-Glo viability, 72 h; at 44.8 µM (top of the series) unless noted. Summed up: as §2
Another test deals with WaGa. Described as above. To be noted: MCC and control cell lines, CellTiter-Glo viability, 72 h; series mostly up to 46 µM. Summed up:
as §2

Another test deals with C33A. The experiment in a line: Primary qHTS to identify gynecologic anti-cancer compounds using libraries of approved drugs and bioactive compounds (AID 1345084). Note: nearly all actives have a fitted effect of over 55% in size. To be noted: Gynecologic cancer cell panel viability, ATPlite luminescence, 48 h; series mostly up to 57.5 µM. In outline:
(§3)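 Luminescence from the ATPlite ATP-monitoring reagent indicates viable cell number; lower signal means cytotoxicity. Cells received compound 16 h after seeding and were exposed for 48 h across five concentrations.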

A further test has as its system CASKI. Described as above. The note with it: Gynecologic cancer cell panel viability, ATPlite luminescence, 48 h; series mostly up to 57.5 µM. Summed up: as §3
The test system of a further test is Es-2. The test is described as above. To be noted: Gynecologic cancer cell panel viability, ATPlite luminescence, 48 h; series mostly up to 57.5 µM. Summed up: as §3
The test system of another test is HeLa. The description is as above. The note with it: Gynecologic cancer cell panel viability, ATPlite luminescence, 48 h; series mostly up to 57.5 µM. In outline:
as §3

The structures appear in SMILES notation. Where “and” joins values, the source holds several entries; their conditions need not be identical. Equal values may be shown once. Results filed as inconclusive are left out. Values without a mark were called inactive. Calls of active or inactive are those of the source. Calls come from the whole dose curve; as a rule, active = well fitted curve in the direction sought with a large enough effect; inconclusive = small, poorly fitted or top-dose-only effect, or another doubt; inactive = no such curve, though single readings can be large; an effect the other way counts as inactive or inconclusive.
% is set by controls: 0 for no effect and ±100 for the full control effect.

Turning to `CCC(c1ccc(O)cc1)C(CC)c1ccc(O)cc1` (configuration not stated), the outcome in the test on CRL-7250, in the test with HaCat [1], with NIH3T3 [2] and in the test with HACAT [3] was inactive. Besides, the results for the max response with HEK293 and with KB-3-1 were -1.04% and 9.65%, respectively. For the same compound, the Potency result in the test with MCC-13, with MCC-26, in the test on MKL-1, in the test on MKL-2, in the test with NIH3T3 [4] and in the test with UISO was “inactive” throughout.
`CCNC(=O)[C@H]1O[C@@H](n2cnc3c(N)nc(NCCc4ccc(CCC(=O)O)cc4)nc32)[C@H](O)[C@H]1O`: the values for the max response in the test on CRL-7250, with HaCat [1] and with KB-3-1 were 4.93%, -10.6% and -0.875%, respectively. The compound was called inactive in the test on HEK293, in the test with NIH3T3 [2] and with HEK293T. In addition, the Potency entry in the test on MCC-13, with MCC-26, in the test on MKL-1, with MKL-2, with NIH3T3 [4] and in the test with UISO was “inactive” in each case. Moreover, the Potency entry in the test with WaGa was “inactive”.
In the case of `CC(=O)NCCC(=O)N[C@@H](CCC(N)=O)C(=O)N[C@@H](CO)C(=O)N[C@@H](CCC(N)=O)C(=O)N[C@@H](CCC(N)=O)C(=O)N[C@H](C(=O)N[C@@H](Cc1ccccc1)C(=O)N[C@]1(C)CCCCCCC=CCCC[C@@](C)(C(=O)N[C@@H](CCC(N)=O)C(=O)N[C@@H](CC(N)=O)C(N)=O)NC(=O)[C@H](CC(C)C)NC(=O)[C@H](CC(C)C)NC(=O)[C@@H](CCCNC(=N)N)NC(=O)[C@H](Cc2c[nH]c3ccccc23)NC(=O)[C@H](CC(C)C)NC(=O)[C@H](CC(N)=O)NC1=O)[C@H](C)O`, the max response with CRL-7250 was 1.13%; with HEK293, -2.69%; in the test on NIH3T3 [2], 0.272%. For the same compound, the result with HaCat [1], in the test with KB-3-1 and in the test with HACAT [3] was inactive. The Potency result with MCC-13, in the test on MKL-1, in the test on UISO and in the test on WaGa was “inactive” throughout.
With `C=CC[N+]1([C@H]2C[C@H]3[C@@H]4CC[C@H]5C[C@H](O)[C@@H](N6CCOCC6)C[C@]5(C)[C@@H]4CC[C@]3(C)[C@H]2OC(C)=O)CCCC1`, the compound was called inactive with CRL-7250, with HaCat [1] and in the test on HACAT [3]. In addition, the max response in the test with HEK293 was -1.88%; with KB-3-1 it was 8.47%; with NIH3T3 [2], 4.84%. In addition, the Potency entry in the test with MCC-13, in the test with MCC-26, in the test on MKL-1, in the test on MKL-2, in the test with UISO and with WaGa was “inactive” throughout.
`NCC1CCC(C(=O)O)CC1` (configuration not stated): the max response in the test on CRL-7250 is -3.04%; in the test with HEK293, 2.93%; in the test with KB-3-1, 7.37% and 2.9%; in the test on NIH3T3 [2], -3.72%. In addition, the result in the test on HaCat [1] and in the test with HACAT [3] was inactive. The Potency entry with MCC-13, with MCC-26, in the test on MKL-1, in the test with MKL-2, with UISO and in the test with WaGa was “inactive” each time.
Take `O=C(CC12CC3CC(CC(C3)C1)C2)Nc1cccc2nc(NCCNCCO)ccc12`: the max response was -13.8% and 3.99% in the test with CRL-7250; -37.5% in the test on HEK293; -12.7% in the test with KB-3-1. Further, the outcome in the test on HaCat [1], with NIH3T3 [2] and in the test on HACAT [3] was inactive. For the same compound, the Potency result in the test on MCC-13, in the test on MCC-26, in the test with MKL-1, with NIH3T3 [4], in the test with UISO and with WaGa was “inactive” in each case. Moreover, the Potency result with C33A, in the test with CASKI, in the test on Es-2 and with HeLa was “inactive” in each case.
As to `CC1CNc2c(cccc2S(=O)(=O)N[C@@H](CCCN=C(N)N)C(=O)N2CC[C@@H](C)C[C@@H]2C(=O)O)C1` (some centres not stated), the compound was called inactive with CRL-7250, in the test on HEK293, in the test on HaCat [1], with HACAT [3] and with HEK293T. The max response is 9.69% with KB-3-1 and -2.95% with NIH3T3 [2]. Besides, the Potency entry with MCC-13, in the test with MCC-26 and with UISO was “inactive” each time. In addition, the Potency in the test with MKL-1 is 16.6 µM (active); in the test with MKL-2 it was 3.72 µM (active); in the test with WaGa, 4.69 µM (active).
`CCC[C@@H](NC(=O)[C@@H]1[C@H]2CCC[C@@H]2CN1C(=O)[C@@H](NC(=O)[C@@H](NC(=O)c1cnccn1)C1CCCCC1)C(C)(C)C)C(=O)C(=O)NC1CC1`: the compound was classed as inactive with CRL-7250, in the test on HaCat [1], in the test on KB-3-1, in the test on NIH3T3 [2] and with HACAT [3]. In addition, the max response in the test with HEK293 is -0.244%. Further, the Potency entry in the test with MCC-13, in the test with MCC-26, in the test with MKL-1, in the test on MKL-2, in the test on NIH3T3 [4] and with UISO was “inactive” each time. The Potency entry in the test with WaGa was “inactive”.
Turning to `Nc1[nH]nc2nnc(-c3c(-c4ccccc4)nn4ccccc34)cc12`, the result in the test with CRL-7250, in the test on HaCat [1], in the test with KB-3-1, in the test with NIH3T3 [2] and in the test with HACAT [3] was inactive. For the same compound, in the test on HEK293, the max response was 2.02% and -4.98%. For the same compound, the Potency result with MCC-13, in the test with MCC-26, in the test with MKL-1, in the test with NIH3T3 [4], in the test on UISO and with C33A was “inactive” in each case. Besides, the Potency result in the test with CASKI, with Es-2 and in the test with HeLa was “inactive” each time. Further, the Potency with WaGa is 1.05 µM (active).
`C[C@@H](O)[C@H]1C(=O)N2C(C(=O)OCOC(=O)C(C)(C)C)=C(SC3CN(C4=NCCS4)C3)[C@H](C)[C@H]12`: the max response was 0.148% in the test with CRL-7250 and 8.8% in the test with KB-3-1. Besides, the compound was classed as inactive in the test on HEK293, in the test with HaCat [1], in the test on NIH3T3 [2], with HACAT [3] and with HEK293T. In addition, the Potency result in the test on MCC-13, with MKL-1, in the test on NIH3T3 [4], in the test with UISO and in the test with WaGa was “inactive” each time.
Consider `CCCCCCCCCCCCCCCC(=O)O[C@H]1[C@@H](O)[C@@H](O)[C@@H]([C@H](NC(=O)[C@@H]2C[C@@H](CCC)CN2C)[C@H](C)Cl)O[C@@H]1SC`, for which the compound was called inactive in the test on CRL-7250, with HaCat [1], in the test with KB-3-1, with NIH3T3 [2] and with HACAT [3]. In addition, the max response in the test with HEK293 is -29.9%. The Potency result in the test on MCC-13, in the test on MCC-26, in the test with MKL-1, in the test with NIH3T3 [4], in the test on UISO and in the test on WaGa was “inactive” throughout.
Consider `O=C(NCCCCN1CCOCC1)c1cc2ccccc2o1`, for which the figures for the max response in the test with CRL-7250, in the test on HEK293 and with NIH3T3 [2] were -1.43%, -14.9% and 3.06%, respectively. Further, the compound was called inactive with HaCat [1], with KB-3-1 and in the test with HACAT [3]. Also, the Potency result in the test on MCC-13, with MKL-1, in the test on MKL-2, in the test on UISO and in the test on WaGa was “inactive” each time.
